# Reference: ChEMBL document CHEMBL2218924, “A broad activity screen in support of a chemogenomic map for kinase signalling research and drug discovery” (Biochem J, 2013)
# Columns and labels:
# [1] = target: T1, Ephrin type-A receptor 3 (Homo sapiens) (UniProt P29320); settings: at 10 µM
# T1 sequence (whole entry): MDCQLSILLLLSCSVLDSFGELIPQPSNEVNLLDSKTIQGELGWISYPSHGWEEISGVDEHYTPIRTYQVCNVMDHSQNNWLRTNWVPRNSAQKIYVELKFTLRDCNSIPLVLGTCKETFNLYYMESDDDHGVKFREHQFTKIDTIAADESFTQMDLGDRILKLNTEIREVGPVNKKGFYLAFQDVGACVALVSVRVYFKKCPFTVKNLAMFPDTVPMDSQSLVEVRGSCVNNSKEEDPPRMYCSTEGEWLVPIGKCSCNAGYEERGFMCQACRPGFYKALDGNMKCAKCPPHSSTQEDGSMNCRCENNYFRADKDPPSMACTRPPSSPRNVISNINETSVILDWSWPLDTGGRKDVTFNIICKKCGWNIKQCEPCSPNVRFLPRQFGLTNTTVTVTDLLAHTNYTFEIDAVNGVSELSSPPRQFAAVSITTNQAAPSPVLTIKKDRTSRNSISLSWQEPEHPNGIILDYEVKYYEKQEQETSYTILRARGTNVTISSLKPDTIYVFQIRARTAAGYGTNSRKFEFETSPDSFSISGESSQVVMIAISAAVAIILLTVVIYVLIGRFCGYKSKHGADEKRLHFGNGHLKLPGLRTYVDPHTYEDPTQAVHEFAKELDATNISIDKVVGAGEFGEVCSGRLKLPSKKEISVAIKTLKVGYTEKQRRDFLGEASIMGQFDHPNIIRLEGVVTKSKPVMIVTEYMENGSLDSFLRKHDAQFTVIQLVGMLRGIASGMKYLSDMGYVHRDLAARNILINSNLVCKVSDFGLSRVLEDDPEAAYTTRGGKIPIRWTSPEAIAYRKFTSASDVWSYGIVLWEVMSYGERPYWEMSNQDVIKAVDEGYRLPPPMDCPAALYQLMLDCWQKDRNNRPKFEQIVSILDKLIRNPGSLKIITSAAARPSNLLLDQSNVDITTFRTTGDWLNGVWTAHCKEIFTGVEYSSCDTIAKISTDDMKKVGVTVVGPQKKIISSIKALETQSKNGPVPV
# [2] = target: Ephrin type-A receptor 7 (Homo sapiens) (UniProt Q15375); settings: at 1 µM
# Ephrin type-A receptor 7 (Homo sapiens), sequence (Q15375 28-998 limits assumed): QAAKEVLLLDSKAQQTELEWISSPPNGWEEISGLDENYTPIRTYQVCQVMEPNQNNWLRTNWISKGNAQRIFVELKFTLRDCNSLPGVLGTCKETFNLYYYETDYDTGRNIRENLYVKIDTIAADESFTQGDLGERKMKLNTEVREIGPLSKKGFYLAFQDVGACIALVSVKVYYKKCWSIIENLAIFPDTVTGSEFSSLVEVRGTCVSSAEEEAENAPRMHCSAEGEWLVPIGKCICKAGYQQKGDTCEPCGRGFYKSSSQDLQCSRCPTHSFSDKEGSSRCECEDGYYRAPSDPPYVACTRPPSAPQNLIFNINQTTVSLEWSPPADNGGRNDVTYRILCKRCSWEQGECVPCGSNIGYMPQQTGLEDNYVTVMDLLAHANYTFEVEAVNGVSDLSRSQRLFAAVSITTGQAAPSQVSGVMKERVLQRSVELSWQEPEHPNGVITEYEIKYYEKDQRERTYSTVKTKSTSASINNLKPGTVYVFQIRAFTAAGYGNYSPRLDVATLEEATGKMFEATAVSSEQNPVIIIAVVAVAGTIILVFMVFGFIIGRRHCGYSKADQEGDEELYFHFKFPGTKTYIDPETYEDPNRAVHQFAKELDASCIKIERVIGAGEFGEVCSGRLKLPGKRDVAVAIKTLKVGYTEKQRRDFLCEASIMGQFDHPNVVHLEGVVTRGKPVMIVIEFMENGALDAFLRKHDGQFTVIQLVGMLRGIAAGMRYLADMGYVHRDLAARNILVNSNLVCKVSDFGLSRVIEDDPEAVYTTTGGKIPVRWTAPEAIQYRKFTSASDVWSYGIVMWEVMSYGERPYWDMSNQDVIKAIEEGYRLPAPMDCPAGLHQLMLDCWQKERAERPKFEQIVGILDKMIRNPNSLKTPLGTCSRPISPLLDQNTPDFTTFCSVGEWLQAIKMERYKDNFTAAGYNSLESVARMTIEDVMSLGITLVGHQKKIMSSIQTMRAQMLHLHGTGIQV
# [3] = target: Ephrin type-A receptor 7 (Homo sapiens) (UniProt Q15375); settings: at 10 µM
# [4] = target: T2, Ephrin type-A receptor 8 (Homo sapiens) (UniProt P29322); settings: at 1 µM
# T2 sequence (whole entry): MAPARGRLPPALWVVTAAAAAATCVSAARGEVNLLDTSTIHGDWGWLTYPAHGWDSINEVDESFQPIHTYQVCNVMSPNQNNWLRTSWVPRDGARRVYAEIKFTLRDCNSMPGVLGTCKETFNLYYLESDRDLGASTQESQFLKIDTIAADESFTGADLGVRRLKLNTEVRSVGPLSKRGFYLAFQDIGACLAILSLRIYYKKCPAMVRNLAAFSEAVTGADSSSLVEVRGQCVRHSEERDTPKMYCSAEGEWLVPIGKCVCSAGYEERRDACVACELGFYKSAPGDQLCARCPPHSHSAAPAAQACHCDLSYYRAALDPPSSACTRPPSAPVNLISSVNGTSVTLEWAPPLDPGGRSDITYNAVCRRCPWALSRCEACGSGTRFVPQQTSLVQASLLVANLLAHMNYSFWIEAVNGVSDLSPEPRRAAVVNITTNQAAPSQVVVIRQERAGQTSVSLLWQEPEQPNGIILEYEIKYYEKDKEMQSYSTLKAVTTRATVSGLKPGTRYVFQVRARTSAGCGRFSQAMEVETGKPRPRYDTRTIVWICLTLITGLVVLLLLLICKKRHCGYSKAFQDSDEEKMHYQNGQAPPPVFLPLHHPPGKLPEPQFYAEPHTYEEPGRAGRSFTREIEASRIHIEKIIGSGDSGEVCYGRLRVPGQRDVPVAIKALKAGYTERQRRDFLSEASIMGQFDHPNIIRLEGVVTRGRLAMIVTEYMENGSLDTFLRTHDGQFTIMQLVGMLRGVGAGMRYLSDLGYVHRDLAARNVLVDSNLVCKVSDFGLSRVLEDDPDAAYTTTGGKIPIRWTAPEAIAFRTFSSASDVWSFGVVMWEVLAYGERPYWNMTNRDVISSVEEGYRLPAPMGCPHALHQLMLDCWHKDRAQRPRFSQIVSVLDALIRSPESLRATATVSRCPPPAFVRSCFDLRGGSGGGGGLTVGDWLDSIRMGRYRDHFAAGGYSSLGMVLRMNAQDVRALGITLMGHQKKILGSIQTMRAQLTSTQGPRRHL
# [5] = target: T2, Ephrin type-A receptor 8 (Homo sapiens); settings: at 10 µM
# [6] = target: Receptor tyrosine-protein kinase erbB-4 (Homo sapiens) (UniProt Q15303); settings: at 1 µM
# Receptor tyrosine-protein kinase erbB-4 (Homo sapiens), sequence (Q15303 whole entry): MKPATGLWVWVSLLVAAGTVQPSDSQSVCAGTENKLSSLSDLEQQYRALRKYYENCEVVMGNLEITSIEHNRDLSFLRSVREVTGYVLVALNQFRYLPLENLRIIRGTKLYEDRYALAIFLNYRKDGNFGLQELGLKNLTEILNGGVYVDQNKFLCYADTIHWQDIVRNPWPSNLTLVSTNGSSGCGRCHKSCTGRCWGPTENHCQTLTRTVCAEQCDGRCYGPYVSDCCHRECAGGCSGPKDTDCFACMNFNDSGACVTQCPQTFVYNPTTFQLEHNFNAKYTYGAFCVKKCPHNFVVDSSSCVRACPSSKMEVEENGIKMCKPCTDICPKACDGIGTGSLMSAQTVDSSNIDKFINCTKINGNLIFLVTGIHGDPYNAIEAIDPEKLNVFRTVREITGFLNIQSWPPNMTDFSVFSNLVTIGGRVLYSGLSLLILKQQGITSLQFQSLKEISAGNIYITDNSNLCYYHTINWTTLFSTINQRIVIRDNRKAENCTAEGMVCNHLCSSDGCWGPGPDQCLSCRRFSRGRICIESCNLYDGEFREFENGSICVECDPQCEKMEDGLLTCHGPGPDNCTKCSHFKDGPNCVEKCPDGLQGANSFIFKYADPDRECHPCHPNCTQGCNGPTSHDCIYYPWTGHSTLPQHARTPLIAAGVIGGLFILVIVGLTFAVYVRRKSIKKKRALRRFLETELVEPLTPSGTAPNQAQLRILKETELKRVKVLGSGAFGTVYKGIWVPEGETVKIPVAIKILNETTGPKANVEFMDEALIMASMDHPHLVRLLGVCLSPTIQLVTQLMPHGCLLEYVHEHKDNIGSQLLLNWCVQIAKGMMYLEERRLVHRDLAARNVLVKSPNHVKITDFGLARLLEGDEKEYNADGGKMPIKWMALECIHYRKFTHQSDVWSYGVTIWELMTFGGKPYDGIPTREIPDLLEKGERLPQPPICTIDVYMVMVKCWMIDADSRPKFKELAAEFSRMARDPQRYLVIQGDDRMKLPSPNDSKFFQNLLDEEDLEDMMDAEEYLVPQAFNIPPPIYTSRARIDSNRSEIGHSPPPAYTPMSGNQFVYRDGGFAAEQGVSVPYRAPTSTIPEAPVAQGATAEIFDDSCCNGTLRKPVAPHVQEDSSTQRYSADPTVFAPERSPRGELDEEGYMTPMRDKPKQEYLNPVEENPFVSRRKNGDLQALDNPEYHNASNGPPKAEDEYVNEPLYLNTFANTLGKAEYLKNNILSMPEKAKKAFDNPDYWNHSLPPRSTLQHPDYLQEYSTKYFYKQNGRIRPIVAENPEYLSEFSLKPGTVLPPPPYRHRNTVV
# [7] = target: Receptor tyrosine-protein kinase erbB-4 (Homo sapiens) (UniProt Q15303); settings: at 10 µM
smiles,measurement,setting,value
Cc1cccc(-c2[nH]c(C(C)(C)C)nc2-c2ccc3c(c2)OCO3)n1,residual activity,[1],96%
same,residual activity,[2],98%
same,residual activity,[3],94%
same,residual activity,[4],99%
same,residual activity,[5],105%
same,residual activity,[6],94%
same,residual activity,[7],86%
